Structures are written as SMILES. Compounds without any hit were thinned out: in the full panel of roughly 79,000, 15% have a hit. A number with no mark means an inactive call. The source made the active and inactive calls. Cut-off read from the data, not from the text of the source: active = growth inhibition above about 70%; inactive = the rest.

The nature of experiment [1]: NCI Yeast Anticancer Drug Screen. Data for the rad50 strain (AID 155).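 Note: 0% = growth of vehicle-only cultures of the same strain.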 The note with it: S. cerevisiae rad50 strain growth inhibition, active compounds read high. The method, boiled down:
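DNA repair mutant yeast, compound exposure, growth read-out; inhibition is taken relative to vehicle.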

The nature of experiment [2]: NCI Yeast Anticancer Drug Screen. Data for the mec2-1 strain (AID 157). To be noted: S. cerevisiae mec2-1 strain, active compounds read high. The gist of the method:
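Readout is yeast growth inhibition, normalised to vehicle-treated controls, in the mec2-1 strain exposed to compound.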

The nature of experiment [3]: NCI Yeast Anticancer Drug Screen. Data for the cln2 rad14 strain (AID 165).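 Note: 0% = growth equal to vehicle treated cultures.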 The note with it: S. cerevisiae cln2 rad14 strain, active compounds read high. The gist of the method:
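Relative to vehicle controls, growth inhibition of compound-treated cln2 rad14 yeast was recorded.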

A short description of experiment [4]: NCI Yeast Anticancer Drug Screen. Data for the bub3 strain (AID 167). The note with it: S. cerevisiae bub3 mutant strain, active compounds read high. The gist of the method: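 In this screen, a yeast mutant lacking normal mitotic checkpoint function is challenged with compound. Relative growth versus vehicle gives the inhibition value.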
Experiment [5] in a line: NCI Yeast Anticancer Drug Screen. Data for the mlh1 rad18 strain (AID 175). The note with it: S. cerevisiae mlh1 rad18 strain growth inhibition, active compounds read high. The gist of the method:
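Test agents were incubated with a yeast strain of defined genotype (DNA damage repair defect). Inhibition of growth was derived by comparison with vehicle-exposed cultures.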

The nature of experiment [6]: NCI Yeast Anticancer Drug Screen. Data for the sgs1 mgt1 strain (AID 161).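 Note: 0% = growth of cultures given vehicle only.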 The note with it: S. cerevisiae sgs1 mgt1 strain, active compounds read high. The gist of the method:
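Growth of a repair-deficient yeast mutant was monitored after compound treatment and expressed as inhibition relative to vehicle-treated cultures.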

[7] abbreviates: at 5.0 µM (retest, dose inferred, filed as 0.5).
The mark [8] stands for this setting: at 50.0 µM (retest, dose inferred, filed as 5.0).

Turning to `CC1(C)C2CCC([CH2][Hg][Cl])C1C2` (configuration not stated), the growth inhibition in experiment [1] (setting [7]) was 99% (active); in experiment [1] (setting [8]), 98% (active); in experiment [1] (at 50.0 µM) it was 98.8% (active); in experiment [2] (setting [7]) it was 100% (active); in experiment [2] (setting [8]), 95% (active); in experiment [2] (at 50.0 µM) it was 99.2% (active). In addition, the growth inhibition in experiment [3] (setting [7]) is 99% (active); in experiment [3] (setting [8]), 98% (active); in experiment [3] (at 50.0 µM), 99% (active); in experiment [4] (setting [7]), 99% (active); in experiment [4] (setting [8]), 98% (active); in experiment [4] (at 50.0 µM), 99.3% (active). Besides, the growth inhibition is 100% (active) in experiment [5] (setting [7]), 98% (active) in experiment [5] (setting [8]) and 99% (active) in experiment [5] (at 50.0 µM).

For `O=C(O)c1cc(Cc2ccc(O)c(C(=O)O)c2)ccc1O` (tested in a mixture with another compound), the growth inhibition is 92% (active) in experiment [1] (setting [7]); 32% in experiment [1] (setting [8]); 42.6% in experiment [1] (at 50.0 µM); 76% (active) in experiment [2] (setting [7]); 4% in experiment [2] (setting [8]); 26.7% in experiment [2] (at 50.0 µM). Besides, the growth inhibition is 40% in experiment [6] (setting [7]); 48% in experiment [6] (setting [8]); 85% (active) in experiment [6] (at 50.0 µM); 31% in experiment [3] (setting [7]); 41% in experiment [3] (setting [8]); 14.1% in experiment [3] (at 50.0 µM). Further, the growth inhibition was 87% (active) in experiment [5] (setting [7]), 36% in experiment [5] (setting [8]) and 74.4% (active) in experiment [5] (at 50.0 µM).

Regarding `COC1OC(OC)[CH]([Hg][Cl])C1OC` (configuration not stated), the growth inhibition is 99% (active) in experiment [1] (setting [7]); 99% (active) in experiment [1] (setting [8]); 99.5% (active) in experiment [1] (at 50.0 µM); 99% (active) in experiment [2] (setting [7]); 100% (active) in experiment [2] (setting [8]); 99.7% (active) in experiment [2] (at 50.0 µM). Moreover, the growth inhibition in experiment [6] (setting [7]) was 99% (active); in experiment [6] (setting [8]), 99% (active); in experiment [6] (at 50.0 µM), 99.4% (active); in experiment [3] (setting [7]), 99% (active); in experiment [3] (setting [8]), 99% (active); in experiment [3] (at 50.0 µM), 98.5% (active). Moreover, the growth inhibition in experiment [5] (setting [7]) is 99% (active); in experiment [5] (setting [8]) it was 99% (active); in experiment [5] (at 50.0 µM), 99.4% (active).

Take `O=[N+]([O-])/C=C/c1ccccc1Cl`: the growth inhibition in experiment [1] (setting [7]) is 91% (active); in experiment [1] (setting [8]) it was 98% (active); in experiment [1] (at 50.0 µM) it was 90.8% (active); in experiment [2] (setting [7]), 99% (active); in experiment [2] (setting [8]), 99% (active); in experiment [2] (at 50.0 µM) it was 92.8% (active). Further, the growth inhibition in experiment [3] (setting [7]) is 68%; in experiment [3] (setting [8]) it was 98% (active); in experiment [3] (at 50.0 µM), 92.2% (active); in experiment [4] (setting [7]), 98% (active); in experiment [4] (setting [8]), 99% (active); in experiment [4] (at 50.0 µM), 91% (active). Besides, the growth inhibition is 99% (active) in experiment [5] (setting [7]), 99% (active) in experiment [5] (setting [8]) and 91.2% (active) in experiment [5] (at 50.0 µM).

In the case of `OC1C2[C@@H](O)CCCN2C[C@@H](O)[C@H]1O` (some centres not stated), the growth inhibition is 15% in experiment [1] (setting [7]); 21% in experiment [1] (setting [8]); -45.2% in experiment [1] (at 50.0 µM); 11% in experiment [2] (setting [7]); 13% in experiment [2] (setting [8]); -59% in experiment [2] (at 50.0 µM). Besides, the growth inhibition is 5% in experiment [6] (setting [7]); 14% in experiment [6] (setting [8]); -34.5% in experiment [6] (at 50.0 µM); 14% in experiment [5] (setting [7]); 58% in experiment [5] (setting [8]); -15.3% in experiment [5] (at 50.0 µM).

`C[CH2][Hg]`: the growth inhibition in experiment [1] (setting [7]) is 98% (active); in experiment [1] (setting [8]), 99% (active); in experiment [1] (at 50.0 µM), 99.1% (active); in experiment [2] (setting [7]), 100% (active); in experiment [2] (setting [8]) it was 99% (active); in experiment [2] (at 50.0 µM), 99.5% (active). The growth inhibition in experiment [6] (setting [7]) is 99% (active); in experiment [6] (setting [8]), 99% (active); in experiment [6] (at 50.0 µM), 57.1%; in experiment [4] (setting [7]), 99% (active); in experiment [4] (setting [8]), 99% (active); in experiment [4] (at 50.0 µM), 99.2% (active). Further, the growth inhibition is 94% (active) in experiment [5] (setting [7]), 99% (active) in experiment [5] (setting [8]) and 52.2% in experiment [5] (at 50.0 µM).

For `N#Cc1cc([N+](=O)[O-])c(Cl)c([N+](=O)[O-])c1Cl`, the growth inhibition in experiment [1] (setting [7]) is 50%; in experiment [1] (setting [8]), 98% (active); in experiment [1] (at 50.0 µM), 92.6% (active); in experiment [2] (setting [7]), 61%; in experiment [2] (setting [8]), 99% (active); in experiment [2] (at 50.0 µM) it was 93.2% (active). In addition, the growth inhibition was 100% (active) in experiment [6] (setting [7]); 98% (active) in experiment [6] (setting [8]); 70% (active) in experiment [3] (setting [7]); 97% (active) in experiment [3] (setting [8]); 99% (active) in experiment [4] (setting [7]); 96% (active) in experiment [4] (setting [8]). Also, the growth inhibition in experiment [5] (setting [7]) was 41%; in experiment [5] (setting [8]) it was 99% (active); in experiment [5] (at 50.0 µM), 92.1% (active).

For the compound `CC(=O)[O-].CC(=O)[O-].O=C([CH-]C(=O)c1ccccc1)c1ccccc1.[Nd+3].[OH3+]`, the growth inhibition was 33% in experiment [1] (setting [7]); 33% in experiment [1] (setting [8]); 91.6% (active) in experiment [1] (at 50.0 µM); 27% in experiment [2] (setting [7]); 27% in experiment [2] (setting [8]); 91.9% (active) in experiment [2] (at 50.0 µM). Also, the growth inhibition in experiment [6] (setting [7]) was 30%; in experiment [6] (setting [8]) it was 30%; in experiment [6] (at 50.0 µM), 93% (active); in experiment [4] (setting [7]), 27%; in experiment [4] (setting [8]), 27%; in experiment [4] (at 50.0 µM) it was 91% (active). Moreover, the growth inhibition in experiment [5] (setting [7]) was 24%; in experiment [5] (setting [8]), 24%; in experiment [5] (at 50.0 µM) it was 88.8% (active).

Take `CCOC(=O)c1[nH]cnc1/N=N/N(C)N`: the growth inhibition in experiment [1] (setting [7]) was 97% (active); in experiment [1] (setting [8]), 98% (active); in experiment [1] (at 50.0 µM), 86.8% (active); in experiment [2] (setting [7]) it was 99% (active); in experiment [2] (setting [8]) it was 99% (active); in experiment [2] (at 50.0 µM) it was 92% (active). For the same compound, the growth inhibition in experiment [6] (setting [7]) is 53%; in experiment [6] (setting [8]), 87% (active); in experiment [6] (at 50.0 µM) it was 90.1% (active); in experiment [4] (setting [7]), 47%; in experiment [4] (setting [8]), 88% (active); in experiment [4] (at 50.0 µM), 89.5% (active). For the same compound, the growth inhibition is 97% (active) in experiment [5] (setting [7]), 97% (active) in experiment [5] (setting [8]) and 90% (active) in experiment [5] (at 50.0 µM).

Turning to `O=C([CH-]C(=O)c1ccccc1)c1ccccc1.O=C([CH-]C(=O)c1ccccc1)c1ccccc1.[CH2-]CCC.[CH2-]CCC.[Sn+4]`, the growth inhibition in experiment [1] (setting [7]) is 83% (active); in experiment [1] (setting [8]) it was 98% (active); in experiment [1] (at 50.0 µM), 90.3% (active); in experiment [2] (setting [7]), 91% (active); in experiment [2] (setting [8]), 99% (active); in experiment [2] (at 50.0 µM), 93.2% (active). Further, the growth inhibition in experiment [6] (setting [7]) is 86% (active); in experiment [6] (setting [8]), 58%; in experiment [6] (at 50.0 µM) it was 93% (active); in experiment [4] (setting [7]), 90% (active); in experiment [4] (setting [8]), 93% (active); in experiment [4] (at 50.0 µM), 91.8% (active). In addition, the results for the growth inhibition in experiment [5] (setting [7]), in experiment [5] (setting [8]) and in experiment [5] (at 50.0 µM) were 92% (active), 99% (active) and 90% (active), respectively.

Take `C[CH2][Sn]([CH2]C)[O][Sn]([Cl])([CH2]C)[CH2]C`: the growth inhibition in experiment [1] (setting [7]) is 51%; in experiment [1] (setting [8]), 96% (active); in experiment [1] (at 50.0 µM), 87.9% (active); in experiment [2] (setting [7]), 35%; in experiment [2] (setting [8]) it was 97% (active); in experiment [2] (at 50.0 µM), 88.3% (active). Moreover, the growth inhibition in experiment [3] (setting [7]) was 19%; in experiment [3] (setting [8]), 91% (active); in experiment [3] (at 50.0 µM), 84% (active); in experiment [4] (setting [7]), 39%; in experiment [4] (setting [8]), 96% (active); in experiment [4] (at 50.0 µM) it was 83.3% (active). In addition, the growth inhibition in experiment [5] (setting [7]) was 75% (active); in experiment [5] (setting [8]), 97% (active); in experiment [5] (at 50.0 µM) it was 86.7% (active).

Source of the values: PubChem BioAssay (NCI).
